The list is not random: actives were taken first. Their share in the collection is about 4.6%.
sEH inhibitor – soluble epoxide hydrolase (human) inhibition; P34913; recombinant human sEH enzymatic activity assay; inhibition, % at 2 µM; 91,000 tested, 0.34% active; AID 707; in the data active means inhibition above about 80%
Target sequence (P34913 whole entry, looked up): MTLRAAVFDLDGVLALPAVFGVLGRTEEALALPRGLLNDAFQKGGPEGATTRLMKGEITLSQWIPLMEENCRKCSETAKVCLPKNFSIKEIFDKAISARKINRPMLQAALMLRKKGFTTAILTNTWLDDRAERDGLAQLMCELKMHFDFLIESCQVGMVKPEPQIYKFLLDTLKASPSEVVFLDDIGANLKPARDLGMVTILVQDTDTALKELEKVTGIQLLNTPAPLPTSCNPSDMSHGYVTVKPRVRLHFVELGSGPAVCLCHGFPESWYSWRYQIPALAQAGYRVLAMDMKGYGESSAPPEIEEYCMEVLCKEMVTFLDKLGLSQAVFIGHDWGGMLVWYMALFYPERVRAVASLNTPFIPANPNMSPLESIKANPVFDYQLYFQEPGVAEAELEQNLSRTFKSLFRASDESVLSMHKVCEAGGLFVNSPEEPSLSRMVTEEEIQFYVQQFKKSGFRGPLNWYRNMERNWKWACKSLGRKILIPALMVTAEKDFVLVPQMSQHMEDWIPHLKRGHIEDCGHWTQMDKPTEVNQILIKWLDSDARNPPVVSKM
Cav3 T inh – blocks human Cav3.2 T-type calcium channel; Cav3.2-expressing cells, Fluo-4 calcium fluorescence FDSS; active compounds read low; 100,000 tested, 4% active; O95180; B-score at 10 µM; AID 449739;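 active means single-dose well whose peak fluorescence ratio is a statistical outlier from its plate by either plate-standardised score or position-corrected B-score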
HUVEC tox IL1B – HUVEC cytotoxicity counter-screen, IL-1B stimulated | cell count reduction, % at 2 µM | AID 845 | HUVEC cell count loss, Hoechst imaging | 94,000 tested, 0.41% active;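 active means cell count reduction more than 3 SD above the screen-wide mean, cut at about 70% in these data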;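 further: normalized per plate to untreated control cells as the no-loss baseline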
sEH activator – increases human soluble epoxide hydrolase activity; purified human sEH enzymatic activity, activator screen; 91,000 tested, 0.04% active; P34913; activation, % at 2 µM; in the data active means activation above about 37%
IL1B NFkB pot – enhances IL-1B driven NFkB nuclear translocation. HUVEC IL-1B NFkB p65 nuclear translocation imaging. activation, % at 2 µM. 94,000 tested, 0.3% active. AID 819;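 active means activation above 40%, about the mean plus 3 SD, also judged a hit on visual image review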;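 further: percent activation is computed from the nuclear over cytoplasmic p65 intensity ratio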
IL1B NFkB inh – blocks IL-1B driven NFkB nuclear translocation in HUVEC cells; inhibition, % at 2 µM; 94,000 tested, 0.43% active; AID 796; HUVEC IL-1B NFkB p65 nuclear translocation imaging;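 active means inhibition above about 30% together with a positive call from visual inspection of the well image, limit read from the data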;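 further: nuclear over cytoplasmic p65 intensity ratio measured by imaging; 0% = IL-1B stimulated DMSO wells and 100% = unstimulated DMSO wells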
An asterisk follows results filed as active; ? = inconclusive; · = no result shown.

SMILES	sEH inhibitor	Cav3 T inh	HUVEC tox IL1B	sEH activator	IL1B NFkB pot	IL1B NFkB inh
CCOc1ccc(C(=O)NC(=S)N(Cc2ccccc2)Cc2ccccc2)cc1	0	-4.6*	10	2	12	-13
CCOC(=O)C1=C(N)OC2=C(C(=O)CC(C)(C)C2)C1C1CCCCC1 (centres undefined)	-4	-9*	5	7	-8	8
Cc1n[nH]c(C)c1CCOc1ccc(C(C)C)cc1	5	-5.4*	-16	-3	12	-12
Cc1cccc(NC(=O)CN2C(=O)COc3ccc(Cl)cc32)c1	·	-3.5	·	·	·	·
N#CCSc1nc2c(c(=O)n1Cc1ccco1)C1(CCCC1)Cc1ccccc1-2	0	-6.2*	-37	3	-8	8
O=C(Nc1cccc(C(F)(F)F)c1)c1ccc(Cn2cc(Br)cn2)o1	43	-7.2*	-20	-42	-2	2
COCc1nnc(NC(=O)CCC2CCCCC2)s1	24	-0.91	-9	-22	0	0
CC(=O)N1CCN2C(=O)C1CCCC(=O)c1cc(C(C)C)ccc12 (centres undefined)	0	0.091	-37	3	5	-5
CCOC(=O)Cc1csc(NC(=O)CSc2nnc(C(C)C)n2C)n1	·	0.077	·	·	·	·
CCN(C(=O)CSc1ncccc1C(=O)OC(C)C)c1cccc(C)c1	-4	-5.6*	-2	3	-2	2
Cc1nc(Nc2ccc3c(c2)OCCO3)c2oc3ccccc3c2n1	-4	-0.93	5	6	87*	-87
COC(=O)CCC(=O)Nc1nc(-c2ccccc2)cs1	-8	-0.34	14	7	22	-22
COc1cccc(CNc2nc3ccccc3n2CCN2CCCCC2)c1	·	1.3	22	·	2	-2
O=C(Nc1ccccc1Cl)c1cc(S(=O)(=O)N2CCCCC2)ccc1N1CCOCC1	10	-6.3*	-11	-9	9	-9
CCOC(=O)c1ccccc1NC(=O)c1ccccc1SC	7	-1.5	-15	-7	?	-43
CSc1cccc(NC(=O)CN(c2cc(C)ccc2C)S(C)(=O)=O)c1	4	-5.8*	-10	-5	5	-5
Cc1cc(C)nc(N2CCC(C(=O)Nc3cccc(C(F)(F)F)c3)CC2)n1	·	-4.2*	-15	·	5	-5
CSc1cc(-c2ccc(Cl)cc2)c(C(=O)N2CCCC2)s1	1	-4.4*	-44	0	7	-7
COc1ccc(CNC(=O)C(=O)NCC2OCCN2S(=O)(=O)c2cccs2)cc1 (centres undefined)	·	-4.9*	·	·	·	·
CCCN(CCC)S(=O)(=O)c1ccc(NS(=O)(=O)c2ccc(F)cc2)cc1	8	-3.9*	-1	-7	2	-2
Cc1nonc1OCC(C)(COc1nonc1C)NC(=O)c1ccc(Cl)cc1	7	-4.2*	-43	-4	14	-14
OC(c1ccccc1)(c1ccc(F)cc1)C(c1ccccc1)N1CCOCC1 (centres undefined)	6	-2.8*	-5	-4	-1	1
O=C(Nc1nncs1)C1(c2ccccc2)CCCC1	5	0.35	-46	0	11	-11
CC(NS(=O)(=O)c1ccccc1)C(=O)Nc1nccs1 (centres undefined)	4	-0.081	-11	-3	44*	-44
O=C(CSCc1ccccc1)N1CCN(Cc2ccc3c(c2)OCO3)CC1	0	-0.018	-31	3	4	-4
SMILES	sEH inhibitor	Cav3 T inh	HUVEC tox IL1B	sEH activator	IL1B NFkB pot	IL1B NFkB inh
COc1ccc(CC(=O)N2CCCc3ccccc32)cc1	10	-0.36	8	-7	-14	14
CCOC(=O)c1cnn(-c2ccccc2)c1NC(=O)CSc1nnc(-c2cccs2)n1CC	-5	1.4	6	6	7	-7
Cc1ccc(/C=N/NC(=O)CSCc2ccc(Cl)cc2)cc1	50	-1.4	-60	-50	5	-5
CCOC(=O)Nc1cc(C)ccc1OC	-6	-1.1	-32	9	18	-18
CCOC(=O)C1C(=O)NC(SC)=C(C#N)C1c1ccccc1F (centres undefined)	·	-4.9*	·	·	·	·
CC(C)[C@H](NC(=O)OC(C)(C)C)c1nnc(SCC(=O)Nc2ccc(Br)cc2)o1	11	-6.7*	9	-12	14	-14
CCCNC(=O)NC(=O)COc1ccc2oc3ccccc3c2c1	-15	-0.34	5	14	8	-8
CC(C)N(Cc1nc(-c2ccccc2)no1)C(=O)COc1ccccc1	-19	-1.9	-15	18	13	-13
O=C(Nc1ccc(N2CCCC2)cc1)c1cccc(F)c1	7	-5.7*	-5	-8	-8	8
CCOc1cccc2c1OC1(C)CC2NC(=O)N1c1cccc(F)c1 (centres undefined)	-1	-0.35	-7	-2	7	-7
CCNC(=O)Cc1ccc(NS(=O)(=O)c2ccc(F)cc2)cc1	7	0.022	-10	-5	38	-38
CCNc1c2c(nc3ccccc13)CC(C)(C)CC2=O	-10	-0.069	79*	13	-97	97*
Cc1cc2ccccc2n1CCNC(=O)c1ccccc1	1	·	-28	0	-10	10
COc1ccccc1N1CCN(CC(=O)Nc2ccc(Cl)c(C(F)(F)F)c2)CC1	25	-4.2*	·	-24	·	·
O=C(Nc1ccccc1)NC1(C(=O)N2CCN(C(=O)c3ccco3)CC2)CCCCC1	-5	-0.44	-30	4	19	-19
COc1ccc(-c2nnc(SC(C)C(=O)NCc3ccc4c(c3)OCO4)n2Cc2ccco2)cc1 (centres undefined)	-12	-5.3*	7	15	4	-4
O=C(NNC1=C(C(=O)C(F)(F)F)CCC1)c1cccc(Cl)c1	-4	-7.6*	0	2	4	-4
COc1ccccc1NC(=O)N(Cc1ccco1)Cc1cc2cc(C)cc(C)c2[nH]c1=O	-17	-5.1*	-9	16	-10	10
COc1ccc(COCC(O)CN2CCOCC2)cc1OC (centres undefined)	-16	-0.036	36	16	2	-2
O=C1c2ccccc2C(=O)N1CCSc1n[nH]c(=S)s1	-1	·	-4	-1	18	-18
COc1cccc(NC(=O)CN2C(=O)COc3ccc(Cl)cc32)c1	·	-5.4*	·	·	·	·
CCOC(=O)c1c(C)n(-c2ccc(C)cc2)c2c(CC(C)=O)c(Br)c(OC)c(O)c12	14	1.1	18	-13	-14	14
O=c1c2c(nc(NCCO)n1CC1CCCCC1)-c1ccccc1CC21CCCC1	-7	-2.7	-42	6	-5	5
O=C(Nc1cccc(F)c1)N1CC=C(c2ccc(Cl)cc2)CC1	30	-7.4*	8	-31	-4	4
CC(C)Oc1cccc(C(=O)Nc2ccccc2N2CCOCC2)c1	11	-1.9	-100	-12	23	-23
C#C[C@]1(O)CC[C@H]2[C@@H]3CCC4=Cc5oncc5C[C@]4(C)[C@H]3CC[C@@]21C	·	-4.5*	·	·	·	·
